Experimental data published in the supplement of paper PMC12067926.

Key:
Test in all cases: relative growth (AUC of 72 h growth curve relative to DMSO control, dAUC) (ratio); higher = more growth (less inhibition), active = hit call of the paper
Conditions in all cases: 20 µM;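 active = growth AUC significantly below the DMSO wells by Dunnett test; inactive = the rest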
[1] = tested on: Prolinoborus 1 (Prolinoborus fasciculus)
How it was run: (§1)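 Whole sediment communities and bacterial isolates from Icelandic stream sediments and Silwood Park soil were brought to carrying capacity in Luria–Bertani medium. They were then diluted 1:100 into 96-well plates with each chemical at 20 µM in 1% DMSO, and A600 was recorded every hour for 72 h. The area under each growth curve, integrated by spline, was averaged across three biological replicates. This figure, divided by the mean of the DMSO controls, gives relative growth (dAUC).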

[2] = tested on: Pseudomonas 1 (Pseudomonas baetica)
How it was run: as §1

[3] = tested on: Pseudomonas 2 (Pseudomonas vancouverensis)
How it was run: as §1

[4] = tested on: Pseudomonas 3 (Pseudomonas mandelii)
How it was run: as §1

[5] = tested on: Pseudomonas 4 (Pseudomonas peli)
How it was run: as §1

[6] = tested on: Pseudomonas 5 (Pseudomonas baetica)
How it was run: as §1

[7] = tested on: Pseudomonas 6 (Pseudomonas sp.)
How it was run: as §1

[8] = tested on: Rhizobium 1 (Rhizobium herbae)
How it was run: as §1

[9] = tested on: Serratia 1 (Serratia sp. 2015-2462-01)
How it was run: as §1

[10] = tested on: Sphingomonas 2 (Sphingomonas sp.)
How it was run: as §1

Measured: relative growth

CON(C)C(=O)Nc1ccc(Cl)c(Cl)c1
inactive: [1] 0.886 | [2] 0.986 | [3] 0.949 | [4] 0.991 | [5] 0.982 | [6] 0.984 | [7] 1.02 | [8] 0.869 | [9] 0.978 | [10] 1.02

CCC(C)c1ccccc1OC(=O)NC (stereo not given)
inactive: [1] 1.02 | [2] 0.95 | [3] 1.01 | [4] 1.07 | [5] 1.01 | [6] 1.04 | [7] 1.09 | [8] 1.01 | [9] 0.971 | [10] 1

CCOC(=O)OC1=C(c2cc(C)ccc2C)C(=O)N[C@]12CC[C@@H](OC)CC2
inactive: [1] 1 | [2] 1.11 | [3] 0.998 | [4] 1.02 | [5] 1.02 | [6] 0.981 | [7] 1.09 | [8] 0.952 | [9] 0.987 | [10] 1.04

C#CCOc1ccc(CCNC(=O)C(OCC#C)c2ccc(Cl)cc2)cc1OC (stereo not given)
inactive: [1] 0.958 | [2] 0.979 | [3] 0.988 | [4] 1.02 | [5] 0.992 | [6] 0.985 | [7] 1.07 | [8] 1.06 | [9] 0.968 | [10] 1.13

CN/C(=N\[N+](=O)[O-])NCc1cnc(Cl)s1
inactive: [1] 0.937 | [2] 1.1 | [3] 0.964 | [4] 1.01 | [5] 0.974 | [6] 1.03 | [7] 1.09 | [8] 0.902 | [9] 0.931 | [10] 0.945

CC(Oc1ccc(Oc2ncc(C(F)(F)F)cc2Cl)cc1)C(=O)O (stereo not given)
inactive: [1] 0.983 | [2] 1.1 | [3] 1.04 | [4] 1.05 | [5] 1 | [6] 1.03 | [7] 1.17 | [8] 1.11 | [9] 0.972 | [10] 1.08

Cc1cc(C)c(C2=C(OC(=O)CC(C)(C)C)C3(CCCC3)OC2=O)c(C)c1
inactive: [1] 0.977 | [2] 1.1 | [3] 1.12 | [4] 1.09 | [5] 1 | [6] 1.03 | [7] 1.2 | [8] 0.937 | [9] 1.03 | [10] 1.01

COP(=S)(OC)Oc1nc(Cl)c(Cl)cc1Cl
inactive: [1] 1.04 | [2] 1.06 | [3] 1.08 | [4] 1.09 | [5] 1.03 | [6] 1.06 | [7] 1.12 | [8] 0.8 | [9] 0.998 | [10] 1.06

CC(C)N1C(=O)N(c2ccccc2)CS/C1=N\C(C)(C)C
inactive: [1] 0.883 | [2] 1.05 | [3] 0.977 | [4] 1.02 | [5] 0.937 | [6] 1.03 | [7] 1.07 | [8] 0.931 | [9] 0.962 | [10] 1.05

Cc1cc(C)nc(Nc2ccccc2)n1
inactive: [1] 0.979 | [2] 0.925 | [3] 0.956 | [4] 1.03 | [5] 0.947 | [6] 0.99 | [7] 1.03 | [8] 0.868 | [9] 0.937 | [10] 0.984

CCSC(C)CC1CC(=O)C(/C(CC)=N/OC/C=C/Cl)=C(O)C1 (mixture of isomers)
inactive: [1] 0.983 | [2] 1.07 | [3] 0.999 | [4] 1.02 | [5] 1.01 | [6] 1.05 | [7] 1.14 | [8] 0.924 | [9] 0.973 | [10] 1.18

COc1cc(C)c(C(=O)c2c(OC)ccc(Br)c2C)c(OC)c1OC
inactive: [1] 1.01 | [2] 0.978 | [3] 1.01 | [4] 1 | [5] 1.02 | [6] 0.991 | [7] 0.939 | [8] 0.937 | [9] 1.02 | [10] 1.04

CC1(C)C(C(=O)OC(C#N)c2cccc(Oc3ccccc3)c2)C1(C)C (stereo not given)
inactive: [1] 0.893 | [2] 1.08 | [3] 1 | [4] 1.04 | [5] 0.948 | [6] 1.01 | [7] 1.01 | [8] 1.05 | [9] 1 | [10] 0.98

CCCCCCCCCCCCNC(=N)N
inactive: [2] 1.05 | [3] 0.94 | [4] 0.902 | [6] 0.904 | [7] 0.922
active: [1] 0.00813 | [5] 0.847 | [8] 0.00569 | [9] 0.00141 | [10] 0.00501

CCOc1cc(Oc2ccc(C(F)(F)F)cc2Cl)ccc1[N+](=O)[O-]
inactive: [1] 0.938 | [2] 1.08 | [3] 0.992 | [4] 1.05 | [5] 0.939 | [6] 1.01 | [7] 1.12 | [8] 0.994 | [9] 0.952 | [10] 1.2

CO/N=C(/C(=O)OC)c1ccccc1CO/N=C(\C)c1cccc(C(F)(F)F)c1
inactive: [1] 0.953 | [2] 1.13 | [3] 1 | [4] 1.04 | [5] 0.949 | [6] 0.978 | [7] 1.03 | [8] 0.921 | [9] 0.952 | [10] 1.1

CC(C)N1C(=O)c2ccccc2NS1(=O)=O
inactive: [1] 1.01 | [2] 1.16 | [3] 1.03 | [4] 1.02 | [5] 0.975 | [6] 1.01 | [7] 1.03 | [8] 1.04 | [9] 0.991 | [10] 1.01

CN(C)C(CSS(=O)(=O)O)CSS(=O)(=O)O
inactive: [1] 0.961 | [2] 1.14 | [3] 0.994 | [4] 1.08 | [5] 0.978 | [6] 1.04 | [7] 1.1 | [8] 0.931 | [9] 0.953 | [10] 0.893

CCc1nn(C)c(C(=O)NCc2ccc(Oc3ccc(C)cc3)cc2)c1Cl
inactive: [1] 0.978 | [2] 1.08 | [3] 1.02 | [4] 1.01 | [5] 0.987 | [6] 1.01 | [7] 1.05 | [8] 0.941 | [9] 1.07 | [10] 1.04

C[C@@H]1[C@@H](c2ccc(Cl)cc2)SC(=O)N1C(=O)NC1CCCCC1
inactive: [1] 0.994 | [2] 0.933 | [3] 0.976 | [4] 1.02 | [5] 1 | [6] 1.05 | [7] 1.13 | [8] 0.964 | [9] 1 | [10] 0.987

COc1ccc(-c2ccccc2)cc1NNC(=O)OC(C)C
inactive: [1] 0.918 | [2] 1.14 | [3] 0.964 | [4] 1.05 | [5] 0.951 | [6] 1.08 | [7] 1.17 | [8] 0.865 | [9] 0.932 | [10] 0.92

N#Cc1cc(Br)c(O)c(Br)c1
inactive: [1] 0.996 | [2] 1.06 | [3] 1.02 | [4] 1.09 | [5] 0.964 | [6] 1.05 | [7] 1.12 | [8] 0.751 | [9] 0.998 | [10] 1.06

CC1(C)C(C=C(Cl)Cl)C1C(=O)OC(C#N)c1cccc(Oc2ccccc2)c1 (stereo not given)
inactive: [1] 0.983 | [2] 0.942 | [3] 1.06 | [4] 1.06 | [5] 1.04 | [6] 1.02 | [7] 1 | [8] 1.15 | [9] 1.01 | [10] 1.03

CC1(C(=O)Nc2ccc(O)c(Cl)c2Cl)CCCCC1
inactive: [1] 0.938 | [2] 1.08 | [3] 1.01 | [4] 1.05 | [5] 0.976 | [6] 1.02 | [7] 1.16 | [8] 0.84 | [9] 0.976 | [10] 0.967

OC(Cc1ccccc1Cl)(Cn1nc[nH]c1=S)C1(Cl)CC1 (stereo not given)
inactive: [1] 1.02 | [2] 1.02 | [3] 0.995 | [4] 1.01 | [5] 1 | [6] 0.995 | [7] 0.982 | [8] 1.07 | [9] 1.05 | [10] 0.981

N#Cc1c[nH]cc1-c1cccc2c1OC(F)(F)O2
inactive: [1] 0.978 | [2] 0.952 | [3] 1 | [4] 1.03 | [5] 0.945 | [6] 0.971 | [7] 1.04 | [8] 0.932 | [9] 0.942 | [10] 0.957

O=C(O)CNCP(=O)(O)O
inactive: [1] 0.991 | [2] 0.996 | [3] 0.994 | [4] 1.05 | [5] 0.979 | [6] 1 | [7] 1.1 | [8] 1.03 | [9] 1.01 | [10] 1.02

CC1(C)C(C=C(Cl)Cl)C1C(=O)OC(C#N)c1ccc(F)c(Oc2ccccc2)c1 (stereo not given)
inactive: [1] 1.04 | [2] 1.22 | [3] 1.02 | [4] 1.02 | [5] 0.964 | [6] 1.03 | [7] 1.03 | [8] 1.06 | [9] 0.994 | [10] 1.03

Nc1c([N+](=O)[O-])ccc(Oc2ccccc2)c1Cl
inactive: [1] 0.962 | [2] 1.15 | [3] 0.982 | [4] 1.03 | [5] 0.949 | [6] 1.02 | [7] 1.15 | [8] 0.888 | [9] 0.946 | [10] 0.871
